# In the supplement of paper PMC10646978:
# ± gives the standard deviation.
# Tests used:
# Settings in all cases: modulator concentration 10 µM
# [1] = system: RAW-Dual (murine macrophage reporter line); experiment: NF-kB reporter (SEAP) activity fold change vs agonist alone; higher = enhanced NF-kB activity
# Procedure, shortened: (§1)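 RAW-Dual murine macrophage reporter cells were plated at 50 000 per well in 384-well plates, pin-transferred compound to 10 μM final, and pre-incubated for 1 hour at 37 °C before a PRR agonist was added and the cells incubated overnight. NF-κB activity was read from supernatant SEAP with QUANTI-Blue at 620 nm absorbance, and IRF activity from Lucia luciferase with QUANTI-Luc by luminescence. Each signal was expressed as fold change by dividing by the mean agonist-only control on the same plate. Two replicate plates were averaged, with errors obtained by propagation.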
# [2] = system: RAW-Dual (murine macrophage reporter line); experiment: IRF reporter (Lucia luciferase) activity fold change vs agonist alone; higher = enhanced IRF activity
# Procedure, shortened: as §1
# [3] = system: RAW-Dual (murine macrophage reporter line); experiment: viability score (confluency relative to resting cells, overnight) (fraction); higher = more viable, active = viable (0.7 or more)
# Procedure, shortened: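 Compound was added at a final 10 μM to RAW-Dual macrophages in 384-well plates and left overnight. Confluency was imaged with IncuCyte, and two masks were generated in IncuCyte software over all imaged wells. Each viability score is confluency relative to resting cells, and a compound met the cutoff only when both masks were above 70% of resting cells.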
# [4] = agonist: CpG ODN 1826 0.5 ug/mL
Compound,"NF-kB reporter [1, 4]",NF-kB reporter ([1]; agonist: LPS 0.1 ug/mL),NF-kB reporter ([1]; agonist: MPLA […]),IRF reporter ([2]; agonist: 3'3'-cGAMP 10 ug/mL),IRF reporter ([2]; agonist: LPS 0.1 ug/mL),IRF reporter ([2]; agonist: MPLA […]),viability score [3]
c1ccc(CCn2c(COc3ccccc3)nc3ccccc32)cc1,1.01 ± 0.16,0.987 ± 0.13,1.16 ± 0.16,1.21 ± 0.043,1.24 ± 0.16,1.34 ± 0.29,1.01 (active)
COc1ccc(Cl)c(Nc2nc3ccccc3nc2NS(=O)(=O)c2cccc(NC(=O)C(C)(C)N)c2)c1,0.841 ± 0.23,1.05 ± 0.12,1.11 ± 0.087,0.221 ± 0.013,1.21 ± 0.13,1.32 ± 0.3,0.592 (inactive)
O=S(=O)(Nc1ccc(-c2nc3cccnc3s2)cc1)c1cccs1,0.902 ± 0.23,0.748 ± 0.23,0.566 ± 0.07,0.783 ± 0.027,0.973 ± 0.37,0.892 ± 0.12,0.672 (inactive)
COCCN(CCOC)C(=O)Cc1csc2nc(-c3ccc(F)cc3)cn12,1.1 ± 0.27,0.966 ± 0.084,0.949 ± 0.067,0.947 ± 0.064,1.09 ± 0.15,1.31 ± 0.24,0.653 (inactive)
NC(=O)c1c(NC(=O)CN2C(=O)C(=Cc3ccc(Cl)cc3Cl)SC2=S)sc2c1CCCC2,0.936 ± 0.081,1.07 ± 0.067,0.885 ± 0.058,0.841 ± 0.028,1.23 ± 0.092,1.03 ± 0.29,0.997 (active)
COc1ccc2ncc(S(=O)(=O)c3ccccc3)c(N3CCN(c4ccccc4)CC3)c2c1,0.611 ± 0.034,0.924 ± 0.068,1.14 ± 0.13,1.05 ± 0.036,1.4 ± 0.16,1.13 ± 0.14,0.981 (active)
CCN1C(=O)C(=Cc2cc(Br)ccc2OCCOc2ccccc2Cl)SC1=S,0.714 ± 0.064,0.899 ± 0.11,1.1 ± 0.096,0.982 ± 0.057,1.14 ± 0.086,1.18 ± 0.12,1.02 (active)
O=C(COc1ccccc1)N1CCCC1Cn1nccn1 (stereo unspecified),0.962 ± 0.09,0.951 ± 0.077,0.923 ± 0.1,0.904 ± 0.049,1.17 ± 0.1,1.06 ± 0.25,0.975 (active)
CC(C)(C)c1cc(C(=O)NN=Cc2ccc([N+](=O)[O-])cc2)[nH]n1,0.924 ± 0.12,0.953 ± 0.083,0.893 ± 0.09,0.858 ± 0.061,1.2 ± 0.11,1.02 ± 0.072,1.01 (active)
CC(C)C(C(=O)Nc1ccccc1C(N)=O)N1C(=O)c2ccccc2C1=O (stereo unspecified),0.93 ± 0.085,1.1 ± 0.071,0.932 ± 0.058,1.02 ± 0.043,1.34 ± 0.16,1.16 ± 0.075,1.01 (active)
CC(C)Nc1cc(-c2c[nH]c(C(=O)N[C@H](CO)c3cccc(Cl)c3)c2)c(Cl)cn1,0.208 ± 0.012,0.0734 ± 0.0045,0.158 ± 0.01,0.677 ± 0.022,1.46 ± 0.12,0.62 ± 0.093,0.742 (active)
COC(=O)C1=C(C)NC(C)=C(C(=O)OC)C1c1c(F)cccc1Cl,0.828 ± 0.067,1.27 ± 0.072,1.42 ± 0.092,1.1 ± 0.04,1.17 ± 0.11,1.2 ± 0.23,0.979 (active)
CCOC(=O)C1=C(C)NC(C)=C(C(=O)OC)C1c1cccc(Cl)c1Cl (stereo unspecified),0.824 ± 0.081,0.603 ± 0.053,0.764 ± 0.068,1.13 ± 0.06,1.35 ± 0.095,1.03 ± 0.17,0.859 (active)
